Assay results from PubChem BioAssay (NCATS).
Results filed as inconclusive are left out. Where a call stands in place of a potency, no number is given. Values without a mark were called inactive. The source made the active and inactive calls. The call rests on the fitted dose curve; in most records, active means well fitted inhibition curve with a large enough effect; inconclusive means small, poorly fitted or top-dose-only effect; inactive means flat fitted curve, though single readings scatter.

Experiment: P-glycoprotein substrates identified in KB-8-5-11 adenocarcinoma cell line, qHTS therapeutic library screen (AID 1346987); further: nearly all actives have a fitted effect of over 65% in size
Details: KB-8-5-11 (P-gp overexpressing) viability, CellTiter-Glo, 72 h; series mostly up to 44.5 µM
In short: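 In this qHTS, P-gp-rich KB-8-5-11 cells received library compounds across a concentration range. Viability was quantified by luminescence after 72 h at 37 degree C.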
Potency means the concentration at half of the fitted maximal effect.

SMILES | Potency | activity change, negative = cytotoxicity
C/C=C1\[C@H](O[C@@H]2O[C@H](CO)[C@@H](O)[C@H](O)[C@H]2O)OC=C(C(=O)OC)[C@H]1CC(=O)O | inactive | 
C=C[C@H]1[C@H](O[C@@H]2O[C@H](CO)[C@@H](O)[C@H](O)[C@H]2O)OC=C(C(=O)OC)[C@H]1C[C@@H]1c2cc(O)c(O)cc2CCN1C(C)=O | inactive | 
O=C(OCC1=CC(O)C2C=CO[C@@H](O[C@@H]3O[C@H](CO)[C@@H](O)[C@H](O)[C@H]3O)C12)c1ccccc1 (some centres undefined) | inactive | 
CC(C)c1cc(CNc2nc(Nc3cc(C4CC4)[nH]n3)cc(N3CCN(C)CC3)n2)on1 | 5.8 µM (active) | 
COc1cccc2cc3c(c(O[C@@H]4O[C@H](CO[C@@H]5O[C@H](CO)[C@@H](O)[C@H](O)[C@H]5O)[C@@H](O)[C@H](O)[C@H]4O)c12)C(C)OC3=O (some centres undefined) | inactive | 
CC(C)(C)Nc1nc(Nc2ccc(C(N)=O)cc2)cc(N)c1C#N | 2.06 µM (active) | 
COC(=O)CC1CC(c2ccc(O)cc2)=NO1 (centres undefined) | inactive | 
CCOc1cc(C(=O)N2CCC(N3CCN(C)CC3)CC2)ccc1Nc1ncc2c(n1)N(C1CCCC1)c1ccccc1C(=O)N2C | 13 µM (active) | 
CC(C)[N+]1(C)C2CCC1CC(OC(=O)C(CO)c1ccccc1)C2 (centres undefined) | inactive | 
COc1cc2c(cc1OC)N1C(=O)C[C@]34C=CCN5CC[C@@H]2[C@@H](CC3)[C@]514 | inactive | 
COc1cc(/C=C/CO)cc(OC)c1O[C@@H]1O[C@H](CO[C@@H]2O[C@H](CO)[C@@H](O)[C@H](O)[C@H]2O)[C@@H](O)[C@H](O)[C@H]1O | inactive | 
CCCN1CCC(c2cccc(S(C)(=O)=O)c2)CC1 | inactive | 
CC(C)C(C(=O)N(C)C(C)C(N)=O)N(C)C(=O)C1CCCN1C(=O)/C=C/C=C/C(O)C(C)O (centres undefined) | inactive | 
CC1=CC(=O)C2C(C)(C)CCC[C@]2(C)[C@H]1CO (some centres undefined) | inactive | 
COC1CC(O[C@H]2CC[C@@]3(C)C(=CC[C@]4(O)C3[C@H](OC(C)=O)[C@@H](OC(=O)c3ccccc3)[C@]3(C)[C@@H](C(C)=O)CC[C@@]34O)C2)OC(C)C1OC1CC(OC)C(OC2CC(OC)C(OC3OC(C)C(OC4OC(CO)C(O)C(O)C4O)C(OC)C3O)C(C)O2)C(C)O1 (some centres undefined) |  | 1.94% [at 9.29 µM]
C[C@@]1(O)[C@H](O)[C@@H](CO)O[C@H]1n1ccc(N)nc1=O | inactive | 
CC(C)NCC(C(=O)N1CCN(c2ncnc3c2C(C)CC3O)CC1)c1ccc(Cl)cc1 (centres undefined) | inactive | 
CN(C)C/C=C/C(=O)Nc1cccc(C(=O)Nc2cccc(Nc3ncc(Cl)c(-c4c[nH]c5ccccc45)n3)c2)c1 | 13 µM (active) | 
c1cc(Nc2cc(C3CC3)[nH]n2)nc(Nc2ccc3nc[nH]c3c2)n1 | 6.51 µM (active) | 
COc1ccc(/C=C/C(=O)O[C@@H]2[C@@H](O)[C@H](C)O[C@@H](O[C@H]3[C@@H]4C=CO[C@@H](O[C@H]5O[C@@H](CO)[C@H](O)[C@@H](O)[C@@H]5O)[C@@H]4[C@@]4(CO)O[C@@H]34)[C@@H]2OC(C)=O)cc1 | inactive | 
COc1cccc(-c2cc(NCc3ccc4c(c3)OCO4)nc(N)n2)c1 | 0.164 µM (active) | 
C=C1C[C@@]23CCC4[C@@](C)(CCC[C@@]4(C)C(=O)OC)C2CC[C@@H]1C3 (some centres undefined) | inactive | 
COc1ccc(CCO[C@@H]2CCCC[C@H]2N2CC[C@@H](O)C2)cc1OC | inactive | 
O=C(Nc1ccc(S(=O)(=O)C(F)(F)F)cc1)C1=CCN(c2ncccc2C(F)(F)F)CC1 | 14.6 µM (active) | 
COC(=O)C1=CO[C@@H](O[C@@H]2O[C@H](CO)[C@@H](O)[C@H](O)[C@H]2O)[C@@H]2C(CO)=CC[C@]12O | inactive | 
CC1CCC2(C(=O)O)CCC3(C)C(=CCC4C5(C)CCC(O)C(C)(CO)C5CCC43C)C2C1(C)O (centres undefined) | inactive | 
COC(=O)N(C)c1c(N)nc(-c2nn(Cc3ccccc3F)c3ncccc23)nc1N | inactive | 
C[C@@H]1C[C@@H](O)[C@@]23CO[C@@H](O)[C@@H]2CCC[C@@H]3[C@@]12C[C@@H](c1ccoc1)OC2=O | inactive | 
CN(C)CCCCC(=O)Nc1ccc(NC(=S)NC(=O)c2ccc(C(C)(C)C)cc2)cc1 | 13 µM (active) | 
